Screening data deposited in PubChem by National Center for Advancing Translational Sciences (NCATS).
FLuc modulator = qHTS profiling assay for firefly luciferase inhibitor/activator using purifed enzyme and Km concentrations of substrates (counterscreen for miR-21 project); 6.9% of 360,000 active; Potency, µM (doses to about 57.5 µM), for inactives: at the top dose activity change, negative = inhibition, actives largely listed as inhibitors; purified FLuc, Km substrates, luminescence inhibition; Luciferin 4-monooxygenase (Photinus pyralis), P08659;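 further: plate controls were vehicle for no effect and reference inhibitor for full effect; nearly all actives have a fitted effect of over 55% in size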
Target sequence (P08659 whole entry, looked up): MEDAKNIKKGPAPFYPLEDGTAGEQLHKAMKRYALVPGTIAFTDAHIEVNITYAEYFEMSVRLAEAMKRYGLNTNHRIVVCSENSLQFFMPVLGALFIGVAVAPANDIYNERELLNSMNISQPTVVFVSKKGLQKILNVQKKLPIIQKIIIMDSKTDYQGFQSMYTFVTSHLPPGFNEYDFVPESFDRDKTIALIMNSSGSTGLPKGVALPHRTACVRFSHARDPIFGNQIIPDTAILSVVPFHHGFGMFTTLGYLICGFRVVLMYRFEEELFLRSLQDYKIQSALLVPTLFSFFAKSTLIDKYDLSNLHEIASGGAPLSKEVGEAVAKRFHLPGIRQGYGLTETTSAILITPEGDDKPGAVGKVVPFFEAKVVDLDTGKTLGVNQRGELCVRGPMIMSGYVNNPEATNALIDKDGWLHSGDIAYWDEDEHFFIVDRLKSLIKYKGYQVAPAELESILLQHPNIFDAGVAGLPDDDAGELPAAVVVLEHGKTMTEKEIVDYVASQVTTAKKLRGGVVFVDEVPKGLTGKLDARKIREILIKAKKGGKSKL
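Purified P. pyralis luciferase (10nM final) with 10uM D-luciferin and 10uM ATP (Km levels) in 50mM Tris acetate pH 7.5, 10mM Mg acetate, 0.01% Tween-20, 0.05% BSA; qHTS 6-point titration, ~60 µM downward; luminescence read.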
SMN2 splice up = qHTS Assay for Enhancers of SMN2 Splice Variant Expression | HEK293 SMN2-luciferase splicing reporter, luminescence, 30-36 h | 2.8% of 210,000 active | Potency, µM (top dose mostly 46.1 µM), for the others: top-dose activity change, positive = activation, hits mostly activators | AID 1458, 2008; further: % of control where 0% means no effect; nearly all actives have a fitted effect of over 55% in size
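HEK293 cells carry an SMN2 […]–luciferase reporter in which exon 7 inclusion puts luciferase in frame. Cells were plated 10-12 h before compound addition, then incubated 30-36 h at 37C. ONE-Glo luminescence was read; sodium butyrate at 4.5 mM final served as control.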
ELG1 genotoxic = qHTS screen for small molecules that induce genotoxicity in human embryonic kidney (HEK293T) cells expressing luciferase-tagged ELG1. 1.3% of 330,000 active. HEK293T ELG1-luciferase reporter, luminescence, 16 h. Potency, µM (highest dose often 46 µM), for the others: at the highest dose activity change, positive = activation, usual class: activators. AID 504466, 2011; further: % of control where 0% means no effect; nearly all actives have a fitted effect of over 60% in size
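Genotoxic stress is detected as increased luminescence from luciferase-tagged ELG1 in HEK293T cells, measured with ONE-Glo after a 16 hr treatment at 37 °C.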
ELG1 DNA repair = qHTS screen for small molecules that inhibit ELG1-dependent DNA repair in human embryonic kidney (HEK293T) cells expressing luciferase-tagged ELG1; HEK293T ELG1-luciferase reporter, luminescence, 16 h; DNA damage induced by 5-fluorouridine; Potency, µM (top dose mostly 46.1 µM), for the others: at the top dose activity change, negative = inhibition, usual class: inhibitors; 2.3% of 330,000 active; further: on the % scale 0 is the no-effect control and ±100 the full control effect; nearly all actives have a fitted effect of over 55% in size
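Overnight (16 hr) co-exposure of 2,000 cells/well to 5-fluorouridine and compound at 37 °C preceded detection. Luciferase was quantified via ONE-Glo luminescence; loss of signal denotes inhibition.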
NPC1 promoter act = qHTS Assay for NPC1 Promoter Activators. Huh7 NPC1 promoter luciferase reporter, 24 h. Potency, µM (doses to about 9.22 µM), for inactives: at the highest dose activation, actives largely listed as activators. 2.4% of 320,000 active; further: % of control where 0% means no effect; nearly all actives have a fitted effect of over 60% in size
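Luminescence from an NPC1 promoter-driven luciferase reporter in stably transfected Huh7 cells was measured after 24 h compound treatment at 37 °C, followed by 10 min ambient incubation with luciferase detection reagent.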
Rab9 promoter act = qHTS Assay for Rab9 Promoter Activators; Potency, µM (titrated, usually from 9.22 µM), inactives show at the highest dose activation, negative = inhibition, usual class: activators; Huh7 Rab9 promoter-luciferase reporter, luminescence, 24 h; 2.8% of 320,000 active; further: % of control where 0% means no effect; nearly all actives have a fitted effect of over 60% in size
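Huh7 cells stably carrying Rab9 promoter–luciferase reporter, plated 1500 cells/well, compound added after 2 h and incubated 24 h at 37 °C; luciferase luminescence then read after 10 min with detection reagent.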
* hit, by the source's call; ? = inconclusive; . = no result shown; [ ] = dose if it differs, or a comment. Most compounds without a hit are left out; they make up all but 9.2% or so of the library. The call rests on the fitted dose curve; in most records, active means well fitted curve in the direction sought with a large enough effect; inconclusive means small, poorly fitted or top-dose-only effect, or another doubt; inactive means no such curve, though single readings can be large; an effect the other way counts as inactive or inconclusive. Potency means the concentration at half of the fitted maximal effect.

SMILES | FLuc modulator | SMN2 splice up | ELG1 genotoxic | ELG1 DNA repair | NPC1 promoter act | Rab9 promoter act
COc1cc(C(=O)NC(C)Cc2ccccn2)ccc1OC1CCN(C(C)=O)CC1 (stereo not given) | 7.8% | . | 0.3% | -6.2% | -2.1% | -11.9%
C/C(=N/NC(=O)c1cccs1)c1cccs1 | 10.7µM* | . | ? | ? | ? | 2.51µM*
NC(C(=O)O)(c1ccc(P(=O)(O)O)cc1)C1CC1 (stereo not given) | . | 7.3% | . | . | . | .
COc1ccc(NC(=O)CCN2C(=O)[C@@H]3[C@H](C2=O)[C@H]2C=C[C@@H]3C2)cc1 | -6.4% | . | 5.7% | 16.4% | 7.5% | -2.3%
Cc1ccc(C(CNS(=O)(=O)c2ccc(F)cc2C)N2CCN(C)CC2)cc1 (stereo not given) | -26.3% | . | 1.7% | ? | -3.6% | 0.4%
CCC1CCCCN1CCCNC(=O)c1ccc2c(c1)N(Cc1ccccc1F)C(=O)c1ccccc1S2(=O)=O (stereo not given) | 2.6% | -75.9% | . | . | . | .
CCN(CC)S(=O)(=O)c1cccc(C(=O)N/N=C/c2ccccc2OCC(=O)O)c1 | 26.9µM* | 2.3% | -0.6% | 0.1% | -4.3% | -3.2%
O=c1c2sccc2nc(SCc2cc(=O)n3cc(Br)ccc3n2)n1Cc1ccccn1 | -0.6% | ? | ? | ? | ? | 4.47µM*
Cc1ccc(-c2nnc(Nc3ccccc3)c3ccccc23)cc1S(=O)(=O)NCc1nc2ccccc2[nH]1 | -1.0% | -2.0% | . | . | . | .
O=C(CC(SCCO)c1ccc2c(c1)OCO2)c1ccco1 (stereo not given) | 4.78µM* | -5.4% | ? | 18.8% | ? | ?
NC(=O)c1c(NC(=O)c2ccccc2)sc2c1CCC2 | 4.78µM* | . | 5.8µM* | ? | 2µM* | 3.16µM*
CC(=O)c1cccc(NC(=O)CSc2ccc(-c3sc(C)nc3C)nn2)c1 | 13.5µM* | . | -28.9% | 23.1µM* | -5.1% | -3.4%
C[C@@H]1CN([C@H](C)CO)C(=O)c2cc(NC(=O)Cc3cn(C)c4ccccc34)ccc2O[C@H]1CN(C)S(=O)(=O)c1ccc(F)cc1 | . | . | 0.2% | ? | . | .
CC(C)Oc1ccc(C(=O)Nc2nc3c(s2)CC(C(C)(C)C)CC3)cc1 (stereo not given) | -14.4% | . | . | . | . | .
COc1ccc(C(=O)N2CCC(n3nccc3NC(=O)C3CCOC3)CC2)cc1 (stereo not given) | 1.2% | . | 6.3% | 6.8% | 4.0% | 5.2%
O=C(NC(=S)Nc1cccc(O)c1)c1ccco1 | 10.7µM* | . | ? | ? | ? | ?
O=C(CCCc1ccccc1)Nc1cccc([N+](=O)[O-])c1 | ? | . | ? | ? | 3.55µM* | ?
COc1ccc(NCc2ccccc2-c2nnc(-c3ccccc3)o2)cc1Cl | ? | 9.6% | . | . | . | .
COc1ccc(N2CC(C(=O)NC3CCCCC3)CC2=O)cc1 (stereo not given) | 0.2% | . | 2.3% | ? | 0.6% | -0.7%
COC(=O)c1ccccc1S(=O)(=O)N1CCC(C(=O)NCc2ccco2)CC1 | 0.2% | . | 1.3% | 0.0% | -2.3% | -3.3%
COCCN(C(=O)COC(=O)CCC1CCCC1)c1c(N)n(Cc2ccccc2)c(=O)[nH]c1=O | 0.1% | . | -0.9% | 13.9% | -1.0% | -4.7%
CCc1ccc(Nc2nnc(SCC(=O)NC(=O)CN3CCCC3=O)s2)cc1 | 3.01µM* | . | 7.5% | ? | -0.3% | 3.0%
O=C(Nc1ccccc1C(=O)N/N=C/c1ccccc1)c1ccco1 | 2.69µM* | . | -3.2% | ? | ? | 27.7%
OC(CNCc1ccco1)Cn1c2ccc(Br)cc2c2cc(Br)ccc21 (stereo not given) | 5.2% | -33.6% | -21.8% | ? | 1.2% | -3.8%
